Only some compounds are listed: those with a hit (about 7.3% of all), similar ones and a draw of the others.
Gal4-VP16 FLuc: inhibits Gal4-VP16 luciferase reporter, ROR gamma counter-screen. Drosophila S2 Gal4-VP16 UAS-luciferase, luminescence, 20 h. Potency, µM (series often up to 53.6 µM), for inactives: at the top dose activity, negative = inhibition, usual class: inhibitors. 310,000 tested, 3.5% active. AID 2546;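 also: Gal4-VP16 expression switched on by copper sulfate through the metallothionein promoter; nearly all actives have a fitted effect of over 50% in size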
Tau fluor counter: counter-screen for tau fibril formation inhibitors | tau K18 P301L Alexa594 fluorescence, heparin fibrillization | Potency, µM (top dose mostly 57.7 µM), without a hit: at the top dose activity change, negative = decrease | 280,000 tested, 0.93% active; also: nearly all actives have a fitted effect of over 55% in size
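Human tau K18 P301L (15 uM unlabeled, 0.24 uM Alexa 594-labeled) in 100 mM sodium acetate pH 7 with 20 uM heparin, 6 hr at 37 C. ThT 30 uM added, 1 hr ambient; Alexa 594 FP and total fluorescence read at 555/632 nm.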
Tau FP inhib: tau fibrillization inhibition (FP); P10636; K18 P301L tau heparin fibrillization, Alexa594 FP, 6 h; Potency, µM (series often up to 57.7 µM), without a hit: top-dose activity, negative = inhibition, usual class: inhibitors; 280,000 tested, 0.39% active; AID 1468; also: nearly all actives have a fitted effect of over 55% in size
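Heparin (20 uM) drove fibril formation of recombinant tau K18 P301L, 15 uM unlabeled with 0.24 uM Alexa 594 label, for 6 hr at 37 C in 100 mM sodium acetate pH 7. Fluorescence polarization (555/632 nm) read 1 hr after 30 uM ThT.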
RORg inh: inhibitors of mouse ROR gamma transcriptional activity. P51450. Drosophila S2 Gal4-RORgamma UAS-luciferase reporter, 20 h. Potency, µM (doses to about 53.6 µM), for the others: at the highest dose activity change, negative = inhibition, actives largely listed as inhibitors. 310,000 tested, 5.4% active. AID 2551; also: nearly all actives have a fitted effect of over 60% in size
Target sequence (P51450 whole entry, looked up, the tested form may be a part): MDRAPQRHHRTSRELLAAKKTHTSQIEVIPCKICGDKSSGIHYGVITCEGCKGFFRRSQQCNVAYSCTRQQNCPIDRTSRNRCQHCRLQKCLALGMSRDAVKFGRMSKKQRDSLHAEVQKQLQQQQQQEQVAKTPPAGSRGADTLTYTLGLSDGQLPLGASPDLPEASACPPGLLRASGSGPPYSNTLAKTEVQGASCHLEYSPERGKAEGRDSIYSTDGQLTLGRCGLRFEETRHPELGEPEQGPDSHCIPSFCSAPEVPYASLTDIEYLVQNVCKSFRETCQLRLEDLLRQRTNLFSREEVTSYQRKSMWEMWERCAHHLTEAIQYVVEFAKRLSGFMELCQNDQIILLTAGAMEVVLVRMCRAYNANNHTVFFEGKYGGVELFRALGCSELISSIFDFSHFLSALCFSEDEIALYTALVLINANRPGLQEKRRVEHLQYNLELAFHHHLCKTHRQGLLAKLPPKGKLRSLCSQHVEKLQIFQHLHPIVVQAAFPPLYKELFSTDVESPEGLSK
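Compounds are pin-transferred onto Drosophila Schneider cells expressing a copper-inducible Gal4–ROR gamma transactivation domain fusion. After 1 hr, copper sulfate is added to 700 uM final; luciferase is read 20 hr later.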
Tau ThT inhib: tau fibrillization inhibition (ThT binding); P10636; recombinant tau K18 P301L (four-repeat tau fragment), heparin-induced fibrillization, ThT fluorescence; Potency, µM (titrated, usually from 57.4 µM), without a hit: at the top dose activity, negative = inhibition, hits mostly inhibitors; 270,000 tested, 2.1% active; AID 1460; also: nearly all actives have a fitted effect of over 55% in size
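Aggregation was driven by heparin (20 uM final) acting on recombinant tau […] bearing P301L in 100 mM sodium acetate pH 7; fibrils were detected with Thioflavin T.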
Starred values were filed as active, the others as inactive; ? = inconclusive; . = no result given; [ ] = another dose, or the depositor's remark. Calls follow the shape of the dose curve; as a rule, active = well fitted curve in the direction sought with a large enough effect; inconclusive = small, poorly fitted or top-dose-only effect, or another doubt; inactive = no such curve, though single readings can be large; an effect the other way counts as inactive or inconclusive. % is scaled to controls: 0 for no effect and ±100 for the full control effect; potency is read from the fitted curve at half-maximal effect.

SMILES | Gal4-VP16 FLuc | Tau fluor counter | Tau FP inhib | RORg inh | Tau ThT inhib
NCCCCCc1nnc(SCc2cccc(Cl)c2)o1 | 2.8µM* | 2% | 4% | 5.6µM* | 4%
S=c1[nH]nc(C2CCCCC2)n1/N=C/C(Cl)=C\c1ccccc1 | 5.6µM* | -6% | -5% | 2µM* | ?
OC[C@@H]1O[C@@H](O)[C@H](O)[C@H](O)[C@@H]1O | -2% | . | . | 23% | .
Cc1cc(NC(=O)c2ccccc2)n(-c2nc3ccccc3[nH]2)n1 | 2.8µM* | -7% | -18% | 1µM* | -3%
CCOc1cccc2cc(-c3nc4sc(C(=O)Nc5ccc(C)cc5)c(C)c4c(=O)[nH]3)c(=O)oc12 | . | -18% | ? | . | -8%
COc1ccc(/C=C/c2nc(C#N)c(NCCc3ccc(OC)c(OC)c3)o2)cc1OC | . | ? | 2% | . | ?
Oc1ccc(N2CCN(c3nc(-c4cccs4)nc4ccccc34)CC2)cc1 | -6% | 14µM*[quencher] | 5% | -18% | .
CCNC(=S)N/N=C(\C)c1cccc(C(F)(F)F)c1 | 4.5µM* | -5% | -10% | 1.3µM* | -2%
Cc1nnc(NC(=O)c2ccc(S(=O)(=O)N3CCCCC3C)cc2)o1 (configuration not stated) | 1.1µM* | . | . | 1.1µM* | .
COc1ccc(CC(=O)N/N=C(\C)c2cccnc2)cc1 | 1% | . | . | 3% | .
Cc1nn(CC(=O)NCc2ccco2)c(=O)c2cc3ccccc3n12 | . | 8% | 6% | . | 7%
COc1ccc(OC)c(C(=O)c2c(C)oc3cc([N+](=O)[O-])c(O)c([N+](=O)[O-])c23)c1 | 9% | -25% | -6% | 18% | 13µM*
CCn1c(SCc2ccccc2)nnc1-c1nonc1NC(C)=O | . | -11% | -5% | . | -3%
COc1cc(/C=N/N=C2/NC(=O)C(Cc3ccccc3)S2)ccc1O (configuration not stated) | ? | ? | 10% | 14µM* | ?
Cc1c(C)n(Cc2ccccc2)c2ncnc(NN)c12 | 16µM* | . | . | ? | .
CCCOC(=O)CSc1ncnc2sc3c(c12)CCC(C)C3 (configuration not stated) | . | -11% | -2% | . | ?
CN(C)c1ccc(C2CC(c3c(O)n(C4CCCCC4)c(=O)[nH]c3=O)=Nc3ccccc3S2)cc1 (configuration not stated) | . | -2% | 6% | . | 2%
COc1ccc2oc(=O)cc(CN3CCN(Cc4ccccc4)CC3)c2c1 | . | 1% | 1% | . | 1%
Cc1ccc(/C=N/NC(=O)c2c(-c3ccccc3)noc2C)o1 | ? | -5% | -1% | 13µM* | -7%
O=C(O)CN1C(=O)/C(=C2\SC(=S)N(C(Cc3ccccc3)C(=O)O)C2=O)c2ccccc21 (configuration not stated) | -2% | . | . | 3% | .
Cn1ccnc1C(O)c1cc(C(C)(C)C)c(O)c(C(C)(C)C)c1 (configuration not stated) | ? | 0% | -4% | 10µM* | ?
CCNc1ncc2nc(-c3ccc(Cl)cc3)c(=O)n(Cc3cccs3)c2n1 | 3% | . | . | -2% | .
CC(=O)OCC(=O)[C@@]1(O)CCC2C3CC[C@H]4CC(O)CC[C@@]4(C)C3C(=O)C[C@]21C (some centres not stated) | -5% | -9% | 0% | -14% | -4%
Cc1ccccc1/C=N/n1c(C2CCCCC2)n[nH]c1=S | ? | . | . | 16µM* | .
Cc1nc2oc3c(NCc4ccccc4)ncnc3c2c2c1COC(C)(C)C2 | -4% | -16% | 2% | 8% | 5%
Cn1c(=O)c2cc(C(=O)NCCCN3CCN(c4ccc(F)cc4)CC3)sc2c2ccccc21 | . | -23% | 0% | . | ?
C=C(C)CNC(=S)N/N=C(\C)c1ccc(-n2ccnc2)cc1 | 7.9µM* | -12% | -2% | 6.3µM* | -14%
N#CC1=C(N)NC(SCc2ccc(Cl)cc2)=C(C#N)C12CCCCC2 | -18% | 8.9µM*[quencher] | 6% | ? | ?
O=C(c1ccc2c(=O)n(Cc3ccc(Cl)cc3)c(=S)[nH]c2c1)N1CCOCC1 | 7.1µM* | . | . | 4µM* | .
NC(=O)CC(NC(=O)c1ccccc1)c1ccc(NCc2ccc(F)cc2)c([N+](=O)[O-])c1 (configuration not stated) | 3% | -20% | 2% | 18% | 25µM*

Screens: PubChem, National Center for Advancing Translational Sciences (NCATS)
